Screens as filed in PubChem BioAssay.
In the library only some 1.3% were active in any assay of this set; here they are far more common.
TRPV1 ag: agonists of human vanilloid receptor 1 (TRPV1) | 320,000 tested, 0.19% active | TRPV1-expressing cells, Fluo-8 calcium influx, agonist mode | activation, % at 8.33 µM | Q8NER1; in the data active = activation above about 80%; inconclusive = between about 30% and that limit; also: 0% is about no effect
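Fluo-8 calcium influx in TRPV1-expressing cells, kinetic read (ex 480/em 520 nm). Compound added and read 3 min for agonist activity, followed by capsaicin at EC20 final and 2 min further read for enhancement.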
hERG WT inh: blocks the wildtype human KCNH2 potassium channel; Q12809; U2OS, BacMam KCNH2, thallium flux FluxOr; hits give low values; activity change, % at 1.84 µM; 340,000 tested, 0.37% active; AID 720551;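 active = maximum activity change below -70%; inconclusive = maximum activity change between -70% and -50%; inactive = maximum activity change above -50%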; also: % is scaled to controls: 0 for no effect and ±100 for the full control effect
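U2OS cells were transduced with wild-type KCNH2 virus (2.03 x 10^8 / mL) for 4 h at room temperature, then cultured overnight at 37 C. Thallium flux was read with FluxOr dye. Rate constants were normalized to DMSO controls.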
KCNH2 3.1 inh: inhibitors of human KCNH2 3.1 potassium channel isoform; U2OS KCNH2 3.1, thallium flux FluxOr; hits give low values; activity change, % (tested at about 1.8 µM); 340,000 tested, 0.95% active; AID 720553;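 active = maximum activity change below -70%; inconclusive = maximum activity change from -70% to -50%; inactive = maximum activity change above -50%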;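 also: thallium influx rate constant from kinetic fluorescence after stimulation buffer; % is scaled to controls: 0 for no effect and ±100 for the full control effect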
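Virally transduced U2OS (3.1 isoform, 4 h infection in dark at RT) → overnight 37 C → FluxOr + Red40 in HBSS/HEPES, 45 min → stimulation buffer, 2 min kinetic read → rate constant vs DMSO controls.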
TRPV1 potentiator: enhances activation of the human vanilloid receptor TRPV1. Q8NER1. TRPV1-expressing cells, Fluo-8 calcium influx, capsaicin EC20 potentiation. potentiation, % at 8.33 µM. 320,000 tested, 0.02% active. AID 540277; in the data active = potentiation above about 80%; inconclusive = between about 30% and that limit; also: 0% is about no effect
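Fluo-8 calcium influx in TRPV1-expressing cells, kinetic read (ex 480/em 520 nm). Compound added and read 3 min for agonist activity, followed by capsaicin at EC20 final and 2 min further read for enhancement.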
* = called active by the depositor; ? = inconclusive; . = not tested or not shown; + = active, no number.

SMILES	TRPV1 ag	hERG WT inh	KCNH2 3.1 inh	TRPV1 potentiator
O=C(COC(=O)/C=C/c1ccc([N+](=O)[O-])cc1)NCc1ccccc1	-2	1	-8	-2
CCOC(=O)c1cn(CC(=O)Nc2ccc(CC)cc2)nn1	-3	-208*	2	21
Cc1cc(C)nc(NS(=O)(=O)c2ccc(NC(=O)c3cc(=O)c4ccccc4o3)cc2)n1	-2	-5	-15	3
O=C(CCCCCn1c(=S)[nH]c2cc3c(cc2c1=O)OCO3)NCCc1ccccc1	1	-13	-87*	-3
CC(C)c1ccc(NC(=O)N2CCOCC2)cc1	95*	4	-5	-27
CC(C)C[C@H](NC(=O)c1nc[nH]c1C(=O)NCC(=O)OCc1ccccc1)C(=O)OCc1ccccc1	?	-121*	-3	-14
Cc1cc(C)nc(N2CCC(C(=O)NCc3ccccc3F)CC2)n1	-1	0	-12	-1
O=C(CSc1nc2cc(Cl)ccc2c(=O)n1Cc1ccco1)Nc1ccc(S(=O)(=O)N2CCOCC2)cc1	-1	-15	-75*	2
CCOC(=O)c1ccc(-n2cccc2/C=C2\NC(=O)NC2=O)cc1	15	.	.	-21
Cc1ccc(N2C(=O)C3N=NN(CC(=O)N4N=C(c5ccccc5)CC4c4ccccc4)C3C2=O)cc1 (stereo unspecified)	-18	9	-2	84*
Cc1ccc2nc(-c3ccccn3)oc2c1	3	-2	22	14
CCCn1c(N)c(C(=O)CN(C)CC(=O)Nc2cccc(F)c2)c(=O)[nH]c1=O	0	-20	-79*	5
COc1ccc(C)cc1S(=O)(=O)NC(C)C(=O)NC1CC1 (stereo unspecified)	-4	2	-3	1
NC(=O)C1CCN(C(=O)CCSCc2ccccc2)CC1	?	4	-30	-16
CCc1nnc(NC(=O)CSc2nnc(C)n2CC2CCCO2)s1 (stereo unspecified)	1	-161*	5	-9
CCOC(=O)C1(CCOc2ccccc2)CCN(CCCn2cccn2)CC1	8	-38	-88*	-1
OC(COc1ccccc1)CN(Cc1ccccc1)CC(O)COc1ccccc1 (stereo unspecified)	-1	5	19	29
Cc1nc(N)nc(N/N=C/c2ccccc2)n1	-3	-76*	-2	-8
Cc1c(NC2=CC(=O)CC(C)(C)C2)ccc([N+](=O)[O-])c1C	3	1	-104*	-3
CCN(C(=O)COC(=O)c1ccc(F)c(S(=O)(=O)N2CCOCC2)c1)C1CCS(=O)(=O)C1 (stereo unspecified)	0	5	.	6
O=C(NCCN1CCOCC1)/C(=C\c1ccc(F)cc1)NC(=O)c1ccccc1	-2	-40	-36	?
Cc1ccc(C(=O)NCc2ccc3c(c2)OCO3)cc1S(=O)(=O)N1CCCCC1	?	-91*	-14	-10
CC(C)C(=O)Nc1ccc(C(=O)NNC(=O)CCc2ccccc2)cc1	-1	-17	-76*	-2
COc1cc(/C=N\NC(=O)CNC(=O)C(c2ccccc2)c2ccccc2)ccc1O	21	-3	0	20
Cc1ccccc1NC(=O)Cc1nc(COC(=O)Cc2c(F)cccc2Cl)cs1	23	2	-1	-11
SMILES	TRPV1 ag	hERG WT inh	KCNH2 3.1 inh	TRPV1 potentiator
CN1CCN(CC(O)COC(c2ccc(Cl)cc2)c2ccc(Cl)cc2)CC1 (stereo unspecified)	-1	9	-94*	10
COC(=O)Cn1cnc(C(=O)Nc2ccc(C)c(C)c2)n1	.	-5	-73*	.
Cc1ccc(C(=O)CNc2ccc(Cl)cc2)cc1	28	13	-79*	-3
Cn1c(N2CCN(C(=O)Nc3ccc(C(F)(F)F)cc3)CC2)nc2ccccc21	?	-82*	-74*	-5
O=S(=O)(Nc1cccc2c1CCCC2)c1ccc(Cl)cc1	30	-6	-71*	-18
N#CC1(NC(=O)COC(=O)c2nccnc2N)CCCCC1	-3	-202*	4	-6
Cc1ccc(NC(=O)C(C)OC(=O)/C=C/c2ccccc2)cc1 (stereo unspecified)	23	-22	0	-5
NC(N)=NN=C(c1ccc(F)cc1)c1ccc(C(F)(F)F)cc1	.	15	.	.
CC(C)(C)c1csc(NNC(=O)c2ccc(Br)cc2)n1	80*	24	-4	-20
Cc1ccc(CN2CCN(CC(=O)N=Nc3c(O)[nH]c4ccccc34)CC2)cc1	-5	?	-72*	5
CCOC(=O)c1c(NC(=O)COC(=O)c2ccccn2)sc(C(=O)N(C)C)c1C	10	-2	-5	103*
CCOc1ccc(C(=O)CCC(=O)N(CC)CC(=O)NCc2ccc(Cl)cc2)cc1	?	-160*	-2	-19
Cc1ccc(Cl)cc1N1CCN(CC(O)COC(C)C)CC1 (stereo unspecified)	2	28	-77*	-20
COc1ccccc1N1CCN(C(=O)CCNC(=O)c2ccco2)CC1	2	0	2	-2
N#Cc1ccsc1NC(=O)CCN1C(=O)C2CCCCC2C1=O (stereo unspecified)	.	-13	-16	.
Cc1ccc(S(=O)(=O)Nc2c(C)nc3nc(C)[nH]n3c2=O)c(C)c1	-3	-7	7	9
Cc1nn(-c2ccccc2)nc1C(=O)Nc1ccc2[nH]ncc2c1	91*	5	5	-24
COc1ccc(S(=O)(=O)N2CCOC23CCN(S(=O)(=O)c2ccc(Cl)cc2)CC3)cc1	-3	7	-21	18
CC(=O)c1ccc2noc(-c3cccc(F)c3)c2c1	-5	7	-83*	23
CC(C)CN1CCNC(=O)C1CC(=O)NCCc1cnn(-c2ccccc2)c1 (stereo unspecified)	-2	3	-114*	4
CC/C(=N/NC(=O)c1ccc(Br)cc1)c1ccc(OCCN2CCOCC2)cc1	16	2	6	-19
CCOC(=O)CNC(=O)Nc1cccc(Cl)c1C	3	0	-2	1
OCC1(CCOc2ccccc2)CCN(Cc2cccn2-c2ncccn2)CC1	-1	-16	-93*	-2
Cc1cc(N/N=C/c2ccccc2)nc(N)n1	5	-14	32	-3
O=C(CCC1CCCCC1)NCCN1C2=NC[C@H](Cc3ccccc3)N2C[C@H]1Cc1ccc(O)cc1	1	-20	0	-14
CC(/C=C/c1ccco1)=N\NC(=O)CNc1cccc(C)c1	-1	-1	-80*	?
